Test [1] is described as follows: stimulators of nuclear beta-catenin in C2C12, primary screen, imaging, WNT3A-conditioned medium, mouse C2C12, NPC library (AID 1117326; in the data active = nuclear beta-catenin stimulation mostly above about 4.2%, no sharp cut-off; inactive = mostly below about 10%). To be noted: stronger effect = higher value.
The nature of test [2]: stimulators of insulin release from INS-1E, primary screen, cell-based, 5 mM glucose, NPC library (AID 1117329;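 active = compound raises insulin release from rat beta cells at 5 mM glucose, no numeric limit stated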). To be noted: rat INS-1E insulin secretion, at 10 µM, stronger effect = higher value.
Test [3] can be described thus: growth inhibition of GSK3B-pretreated HCT116 cells – cell-based, CellTiter-Glo, 0.2 to 20 µM (AID 1117336;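 active = compounds lowering colon cancer cell viability after pretreatment blocking the GSK3B kinase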). To be noted: HCT116 viability after GSK3B inhibitor, at 20 µM, stronger effect = higher value. On the technique in general: In ATP-based viability assays light output follows the ATP content of the culture.
A short description of test [4]: inhibition of endothelial tube formation, primary screen, imaging, VEGF stimulated, CD31 staining, tube area, NPC library (AID 1117340;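 active = compound that reduces growth-factor-driven endothelial tube area in a mixed cell culture, no cutoff stated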). To be noted: VEGF-stimulated ADSC/ECFC co-culture, at 10 µM, stronger effect = higher value.
Test [5] can be described thus: glucagon-like peptide 1 release enhancers, primary assay, NCI-H716 cell line, NPC library (AID 1117341). To be noted: NCI-H716 cells, at 10 µM, stronger effect = higher value.
Test [6] in a line: HCT116 colon cancer cell growth inhibition, primary screen, CellTiter-Glo luminescence, NPC library (AID 1117342;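 active = compounds that lower survival of HCT116 colon cancer cells in the luminescence readout, no numeric limit stated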). To be noted: at 20 µM (top of the series).
The nature of test [7]: CellTiter-Glo luminescent readout of SW480 viability loss, NPC library primary (AID 1117343;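 active = compounds that lower viability of the colon cancer cells in the luminescence readout, with no numeric limit stated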). To be noted: CellTiter-Glo luminescence; at 20 µM (top of the series) unless noted.
A short description of test [8]: decreased DLD-1 cellular survival, CellTiter-Glo luminescent readout, NPC compound collection, primary HTS (AID 1117346;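 active = compounds that lower survival of DLD-1 colon cancer cells in the luminescence readout, no cutoff given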). To be noted: DLD-1 viability, CellTiter-Glo luminescence; at 20 µM (top of the series).
The target in test [9] is NAD(+) hydrolase SARM1 (Homo sapiens) (UniProt Q6SZW1). The test can be described thus: SARM1 TIR NADase inhibitors, cell lysate, NAD-Glo luminescence (AID 1508614;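 active = compound whose remaining NAD level is above about 45 nM, limit read from the data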;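 note: higher remaining NAD means stronger inhibition of SARM1 NADase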). To be noted: SAM-TIR HEK293T lysate NADase, at 1 µM, stronger effect = higher value.
Chain of NAD(+) hydrolase SARM1 (Homo sapiens) (Q6SZW1 whole entry, looked up): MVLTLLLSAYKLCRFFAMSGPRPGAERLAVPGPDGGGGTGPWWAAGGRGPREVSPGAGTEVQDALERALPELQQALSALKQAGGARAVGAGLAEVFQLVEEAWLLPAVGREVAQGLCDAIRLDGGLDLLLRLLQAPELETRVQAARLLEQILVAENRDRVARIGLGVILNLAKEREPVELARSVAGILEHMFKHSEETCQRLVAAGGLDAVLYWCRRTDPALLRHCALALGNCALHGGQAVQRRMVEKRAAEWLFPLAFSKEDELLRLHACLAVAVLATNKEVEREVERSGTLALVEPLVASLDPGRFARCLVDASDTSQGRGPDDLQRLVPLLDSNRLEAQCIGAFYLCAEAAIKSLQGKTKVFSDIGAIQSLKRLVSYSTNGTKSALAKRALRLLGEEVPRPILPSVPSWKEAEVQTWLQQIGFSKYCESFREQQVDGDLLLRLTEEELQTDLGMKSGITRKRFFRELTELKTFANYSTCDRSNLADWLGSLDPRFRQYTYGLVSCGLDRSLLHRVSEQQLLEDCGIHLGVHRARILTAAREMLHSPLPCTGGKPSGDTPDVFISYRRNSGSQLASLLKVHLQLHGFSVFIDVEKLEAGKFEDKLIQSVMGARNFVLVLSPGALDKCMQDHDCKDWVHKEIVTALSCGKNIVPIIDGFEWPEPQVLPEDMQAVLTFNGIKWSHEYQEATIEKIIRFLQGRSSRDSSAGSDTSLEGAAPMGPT
The nature of test [10]: survival rescue of mitochondrial mutant cells in low glucose, primary screen, MELAS cybrids, Rieske KO mouse fibroblasts, CellTiter-Glo (AID 1508586;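 active = mean z-score across replicates of 1.96 or higher in either the MELAS or the Rieske mutant cell line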;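 note: z relative to plate mean and SD of compound and empty wells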).
Test [11] deals with Mitogen-activated protein kinase 7 (Homo sapiens) (UniProt Q13164). Kind of test: ERK5 transactivation activators in reporter cells, primary screen, cell-based, HTS (AID 1508626;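 active = luciferase signal above three times the same-plate solvent-only control wells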;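 note: luciferase driven by Gal4-ERK5 fusion binding five Gal4 sites before minimal TATA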). To be noted: HeLa Gal4-ERK5 transactivation, 18 h, at 5 µM, stronger effect = higher value.
Chain of Mitogen-activated protein kinase 7 (Homo sapiens) (Q13164 whole entry, looked up, the tested form may be a part): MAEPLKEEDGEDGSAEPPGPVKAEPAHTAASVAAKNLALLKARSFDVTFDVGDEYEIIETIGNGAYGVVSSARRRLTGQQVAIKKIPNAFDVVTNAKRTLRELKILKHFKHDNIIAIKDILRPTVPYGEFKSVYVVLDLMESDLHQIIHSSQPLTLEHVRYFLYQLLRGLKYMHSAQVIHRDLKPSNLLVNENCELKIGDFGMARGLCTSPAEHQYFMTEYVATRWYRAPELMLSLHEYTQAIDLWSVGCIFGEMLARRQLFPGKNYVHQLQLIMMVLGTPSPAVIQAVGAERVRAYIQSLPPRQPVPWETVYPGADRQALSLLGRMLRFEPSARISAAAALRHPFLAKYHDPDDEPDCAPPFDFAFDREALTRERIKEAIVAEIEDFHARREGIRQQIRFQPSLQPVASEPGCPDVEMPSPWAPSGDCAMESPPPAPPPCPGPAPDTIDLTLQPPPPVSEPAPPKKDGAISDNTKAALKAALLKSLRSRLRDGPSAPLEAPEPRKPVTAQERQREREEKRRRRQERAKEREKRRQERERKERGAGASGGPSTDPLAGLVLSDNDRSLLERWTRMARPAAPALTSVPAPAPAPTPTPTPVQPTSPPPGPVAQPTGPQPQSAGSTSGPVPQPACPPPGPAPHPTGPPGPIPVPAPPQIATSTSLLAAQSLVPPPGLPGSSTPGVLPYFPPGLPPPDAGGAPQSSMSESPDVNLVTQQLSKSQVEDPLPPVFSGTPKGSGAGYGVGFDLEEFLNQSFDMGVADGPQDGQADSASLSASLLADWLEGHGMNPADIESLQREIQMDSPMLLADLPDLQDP
The nature of test [12]: sensitizers of A549 cells to miR-34 induction, primary screen, imaging, A549 dox-inducible miR-34, nuclei and caspase counts (AID 1347080;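 active = compounds whose cell count with miR-34 switched on is under 0.7 times the count with it off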). To be noted: A549 miR-34 inducible, Hoechst nuclei count, 48 h.
The mark [13] stands for this setting: MELAS cybrid survival, CellTiter-Glo 48 h, stronger effect = higher value.
[14] abbreviates: Rieske KO mouse fibroblast survival, CellTiter-Glo 72 h.

Structures are written as SMILES. The source made the active and inactive calls.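 Rule for the calls, unless noted: active = compound raises GLP1 secretion from the human gut endocrine cells, with no numeric limit stated; inactive = the rest.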

As to `CCNC(=O)/C=C/c1cccc(Br)c1`, the nuclear beta-catenin stimulation was 0.9% (inactive) in test [1] (at 10 µM) and 0.6% in test [1] (stimulation, at 2 µM). For the same compound, in test [2], the insulin secretion stimulation was -2.3% (inactive). Moreover, the viability decrease in [3] is -9.75% (inactive). Further, in [4], the tube area decrease was -15.1% (inactive). Besides, the GLP1 secretion stimulation in test [5] is -0.7% (inactive). Besides, the inhibition of viability in test [6] is -8.7% (inactive). The viability decrease (inhibition) in [7] is 38% (inactive); in test [8] it was 15.1% (inactive). The remaining NAD in test [9] is 10 nM (inactive).

In the case of `O=C1NCCN1CCN1CCC(c2cn(-c3ccc(F)cc3)c3ccc(Cl)cc23)CC1`, the nuclear beta-catenin stimulation was 5.7% (inactive) in test [1] (at 10 µM) and 0.1% in test [1] (stimulation, at 2 µM). The insulin secretion stimulation in test [2] was 5.2% (inactive). In test [3], the viability decrease was 99.9% (active). Moreover, the tube area decrease in [4] is 100% (active). Also, the GLP1 secretion stimulation in test [5] was -1.3% (inactive). Moreover, in [6], the inhibition of viability is 100% (active). Also, the viability decrease (inhibition) was 103% (active) in test [7] and 102% (active) in test [8]. Besides, the z-score is -0.903 (inactive) in test [10] (setting [13]) and 0.239 in [10] (setting [14]).

As for `O=C(NCCCN1CCOCC1)c1ccc(Cl)cc1`, the nuclear beta-catenin stimulation in test [1] (at 10 µM) was 0.6% (inactive); in [1] (stimulation, at 2 µM), 1%. Also, the insulin secretion stimulation in [2] is 1.5% (inactive). Also, in [3], the viability decrease was 1.5% (inactive). The tube area decrease in [4] was 12.7% (inactive). The GLP1 secretion stimulation in test [5] was -0.3% (inactive). The inhibition of viability in [6] was 0% (inactive). In addition, the viability decrease (inhibition) is 18.6% (inactive) in test [7] and 1.05% (inactive) in test [8]. Moreover, in test [9], the remaining NAD was 10 nM (inactive).

Take `CCOC(=O)[C@@](C)(N)Cc1ccc(O)c(O)c1`: the nuclear beta-catenin stimulation is 0.6% (inactive) in test [1] (at 10 µM) and -0.5% in [1] (stimulation, at 2 µM). For the same compound, the insulin secretion stimulation in test [2] is 2.8% (inactive). Also, in [3], the viability decrease was 37.5% (inactive). Further, the tube area decrease in [4] is -1.8% (inactive). In addition, the GLP1 secretion stimulation in test [5] is -2.3% (inactive). Also, in test [6], the inhibition of viability is 20% (inactive). For the same compound, the viability decrease (inhibition) was 65% (active) in [7] and 17.2% (inactive) in [8]. Also, the figures for the z-score in [10] (setting [13]) and in test [10] (setting [14]) were -1.64 (inactive) and -0.614, respectively. Also, in test [11], the luciferase signal is 92 AU (inactive).

On to `CCCCC(O)c1ccccc1` (configuration not stated), for which the nuclear beta-catenin stimulation in test [1] (at 10 µM) was -0.9% (inactive); in test [1] (stimulation, at 2 µM), -0.8%. Besides, in test [2], the insulin secretion stimulation is -0.1% (inactive). Besides, in [3], the viability decrease is -9.5% (inactive). Besides, in test [4], the tube area decrease is -9.9% (inactive). Moreover, in test [5], the GLP1 secretion stimulation is -3.9% (inactive). In test [6], the inhibition of viability was 5.3% (inactive). Besides, the viability decrease (inhibition) in test [7] is -5.1% (inactive); in [8], -6% (inactive). Besides, the z-score is 0.247 (inactive) in [10] (setting [13]) and 0.0374 in test [10] (setting [14]). Also, the remaining NAD in test [9] was 10 nM (inactive).

As for `CCCn1cnc2c1c(=O)n(CCCCC(C)=O)c(=O)n2C`, the nuclear beta-catenin stimulation in [1] (at 10 µM) was 6.6% (inactive); in [1] (stimulation, at 2 µM) it was -0.2%. Further, in [2], the insulin secretion stimulation is -1.25% (inactive). Besides, the viability decrease in test [3] is 14.1% (inactive). Besides, the GLP1 secretion stimulation in test [5] was -4.5% (inactive). Further, the inhibition of viability in test [6] was 20.6% (inactive). For the same compound, the viability decrease (inhibition) is -2.8% (inactive) in [7] and 19.6% (inactive) in test [8]. Also, the fold change is 1.02 (inactive) in [12] (stronger effect = lower value, cell number ratio, induced over uninduced) and 0.994 in [12] (measured here: relative caspase fold change +Dox/-Dox). In addition, the cell count in test [12] (measured here: total cells with miR-34 induction, stronger effect = lower value) is 10000; in test [12] (measured here: total cells without miR-34 induction), 9790.

As to `O=C(O)CCCCC(=O)O`, the nuclear beta-catenin stimulation is 0.3% (inactive) in test [1] (at 10 µM) and -0.9% in test [1] (stimulation, at 2 µM). Also, in [2], the insulin secretion stimulation was -0.6% (inactive). In addition, the viability decrease in [3] was -6.5% (inactive). In addition, the tube area decrease in [4] was -7.7% (inactive). The GLP1 secretion stimulation in [5] is 1.4% (inactive). Further, the inhibition of viability in [6] is -4.8% (inactive). Besides, the results for the viability decrease (inhibition) in test [7] and in test [8] were 25% (inactive) and 11.8% (inactive), respectively. Also, in [9], the remaining NAD was 10 nM (inactive).

For `O=C(O)C(S)C(S)C(=O)O` (configuration not stated), the nuclear beta-catenin stimulation is 2.3% (inactive) in test [1] (at 10 µM) and 0.8% in test [1] (stimulation, at 2 µM). In addition, the insulin secretion stimulation in [2] is 1.3% (inactive). Besides, the viability decrease in test [3] was -17% (inactive). Further, in test [4], the tube area decrease was 14% (inactive). Besides, the GLP1 secretion stimulation in [5] was 6.2% (inactive). Also, in [6], the inhibition of viability is -11.3% (inactive). Also, the results for the viability decrease (inhibition) in test [7] and in test [8] were -31.1% (inactive) and -4.5% (inactive), respectively. In addition, the luciferase signal in test [11] is 96 AU (inactive).

Values taken from PubChem BioAssay.
